Rv3671c inh – inhibits the M. tuberculosis serine protease Rv3671c. inhibition, % at 5.96 µM. P9WHR9. hit rate 0.048% among 320,000. AID 2606; in the data active = inhibition above about 38%;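 also: extracellular domain of Rv3671c used as enzyme; 0% = enzyme with DMSO and 100% = no enzyme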
RecA intein inh – inhibitors of M. tuberculosis RecA intein splicing | P9WHJ3 | cell-free RecA intein splicing, fluorescence | inhibition, % (no concentration beside the values) | hit rate 0.75% among 290,000 | AID 2221; in the data active = inhibition above about 30%;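 also: 0% = vehicle wells and 100% = reference inhibitor control wells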
UGM FP inh – inhibitors of M. tuberculosis UDP-galactopyranose mutase; inhibition, % at 10 µM; P9WIQ1; hit rate 0.06% among 320,000; AID 504406; purified UGM, fluorescence polarization probe displacement; in the data active = inhibition above about 10%, passing the limit was not always enough
Target sequence (P9WIQ1 whole entry, looked up): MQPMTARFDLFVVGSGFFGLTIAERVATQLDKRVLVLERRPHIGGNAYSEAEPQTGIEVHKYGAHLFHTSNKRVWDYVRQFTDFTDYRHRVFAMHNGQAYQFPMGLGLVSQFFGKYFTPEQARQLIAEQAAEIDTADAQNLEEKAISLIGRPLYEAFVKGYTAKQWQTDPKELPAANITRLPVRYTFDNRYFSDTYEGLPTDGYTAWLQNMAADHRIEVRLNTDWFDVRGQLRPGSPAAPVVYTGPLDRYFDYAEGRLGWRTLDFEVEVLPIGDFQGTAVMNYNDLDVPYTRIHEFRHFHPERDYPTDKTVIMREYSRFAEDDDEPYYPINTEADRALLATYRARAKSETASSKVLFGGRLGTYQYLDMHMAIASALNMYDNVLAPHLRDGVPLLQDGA
Mtb bLac sens – beta-lactam sensitization of Mtb H37Rv | M. tuberculosis H37Rv growth with meropenem, percent inhibition | inhibition, % at 25 µM | hit rate 0.27% among 330,000 | AID 434955; call rule not given here;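 also: growth measured after seven days incubation then overnight dye step; 0% = bacteria only wells and 100% = bacteria with antibiotic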
CCHF vOTU inh-1 – blocks the CCHF virus ovarian tumor domain protease | CCHFV vOTU protease, Pep-AMC fluorescence | inhibition, % at 11.5 µM | hit rate 0.55% among 370,000 | AID 651958; also: 0% = vehicle wells with enzyme and 100% = no enzyme wells
GFP chromophore – counter-screen: blocks GFP chromophore formation; shares compounds with RecA intein inh; cell-free GFP chromophore formation, fluorescence; EC50, µM; hit rate 83% among 2,100; call rule not given here
Rv3671c cf – confirmation of M. tuberculosis Rv3671c protease inhibitors; hit rate 40% among 140; AID 2761; inhibition, % at 5.96 µM; shares compounds with Rv3671c inh; in the data active = inhibition above about 38%
CCHF vOTU inh-2 – CCHFV vOTU protease inhibition, confirmation. shares compounds with CCHF vOTU inh-1. inhibition, % at 11.5 µM. hit rate 17% among 1,900. Recombinant CCHFV vOTU, Pep-AMC fluorescence. AID 686976
Starred values were filed as active, the others as inactive. Only some compounds are listed: those with a hit (about 1.2% of all), similar ones and a draw of the others. Rule as the data show it, unless noted: active = inhibition above about 30%; inactive = the rest.

Screening COC(=O)[C@H](C(C)C)N1Cc2nnn(CC3CCCCC3)c2-c2cc(F)ccc2S1(=O)=O returned CCHF vOTU inh-1 6.0.
For CC1=NN(c2ccccc2)C(=O)C1c1ccccc1 (stereo unspecified) the results were Rv3671c inh -0.9, RecA intein inh -4.9, UGM FP inh -2.5, Mtb bLac sens 7.9 and CCHF vOTU inh-1 -11.9.
Screening O=C1/C(=N\S(=O)(=O)c2cccs2)C([n+]2cccc(Cc3ccccc3)c2)=C([O-])c2ccccc21 returned Rv3671c inh -35.6, RecA intein inh 5.0, UGM FP inh 8.9 and Mtb bLac sens 3.9.
For COc1ccc2nc3cc(Cl)ccc3c(Nc3cc(C(C)C)c(O)cc3C)c2c1 the results were Rv3671c inh 40.3*, RecA intein inh 73.5*, UGM FP inh 1.3, Mtb bLac sens 100.2, CCHF vOTU inh-1 -5.2, GFP chromophore 0.754* and Rv3671c cf 46.0*.
`CN(CCCOC(=O)CC1C=CCC1)C1CN(Cc2cn(Cc3ccccc3Cl)nn2)S(=O)(=O)C1` (stereo unspecified) gave CCHF vOTU inh-1 14.4.
For CC(=O)OCCCNc1cc(SCc2ccco2)c2nonc2c1[N+](=O)[O-] the results were Rv3671c inh -21.7, RecA intein inh 78.2*, UGM FP inh 2.5, Mtb bLac sens 97.7, CCHF vOTU inh-1 55.0*, GFP chromophore 13.8* and CCHF vOTU inh-2 -17.7.
CCCCOCCCNC(=O)C[C@H]1C[C@@]2(C(=O)OC)C(=C[C@H](C3CCCC3)O[C@@H]2C)N(Cc2ccc(Cl)cc2Cl)C1=O was read as CCHF vOTU inh-1 23.3.
Screening Cc1onc(-c2ccccc2)c1-c1nc2ccccc2c(=O)o1 returned Rv3671c inh 48.9*, RecA intein inh 31.8*, UGM FP inh 4.3, Mtb bLac sens 9.8, CCHF vOTU inh-1 18.6, GFP chromophore 2.29* and Rv3671c cf 62.5*.
Oc1ccc(N=Cc2ccc(OCc3ccccc3)cc2)cc1 was read as Rv3671c inh -0.7, RecA intein inh 46.3*, UGM FP inh 2.0, Mtb bLac sens -0.2, CCHF vOTU inh-1 93.6*, GFP chromophore >38 and CCHF vOTU inh-2 66.6*.
`Cc1ccc(NC2=CC(=O)C(=O)c3ccccc32)c(C)c1` gave Rv3671c inh -105.5, UGM FP inh 1.1, Mtb bLac sens 27.1 and CCHF vOTU inh-1 1.5.
C[C@H]1[C@@H](c2ccccc2)Oc2c(Cl)cccc2S(=O)(=O)N1C was read as CCHF vOTU inh-1 -4.0.
`CC1(C)C=C2C(=NN(c3ccccc3)C(N)=C2C#N)CO1` gave Rv3671c inh -37.6, RecA intein inh 90.4*, UGM FP inh 1.6, Mtb bLac sens -6.2, CCHF vOTU inh-1 50.0*, GFP chromophore 1.49* and CCHF vOTU inh-2 100.3*.
Screening CC1=CC(C)(C)N2C(=O)C(=Nc3ccc(O)cc3)c3cccc1c32 returned Rv3671c inh -29.6, RecA intein inh 39.1*, UGM FP inh -0.5, Mtb bLac sens 17.9, CCHF vOTU inh-1 81.6*, GFP chromophore >38 and CCHF vOTU inh-2 -10.1.
For CC1=NN(c2ccccc2)C(=O)C1 the results were Rv3671c inh -151.3, RecA intein inh 89.1*, UGM FP inh 1.5, Mtb bLac sens 3.7, CCHF vOTU inh-1 86.9*, GFP chromophore 3.1* and CCHF vOTU inh-2 -10.6.
`CCOC(=O)c1ccc(N/C=C/C(=O)C(C)(C)C)cc1` gave Rv3671c inh -5.8, RecA intein inh 0.8, UGM FP inh 0.0, Mtb bLac sens 95.5 and CCHF vOTU inh-1 6.9.
`Cc1[nH]n(-c2ccccc2)c(=O)c1/C=N/NC(=O)c1cccc(F)c1` gave Rv3671c inh 8.5, RecA intein inh 11.1, UGM FP inh 3.7, Mtb bLac sens 76.0 and CCHF vOTU inh-1 -9.4.
`Cc1ccccc1NC1=C/C(=N\S(=O)(=O)c2ccc(C(=O)O)cc2)c2ccccc2C1=O` gave Rv3671c inh -191.1, RecA intein inh 96.0*, UGM FP inh 4.0, Mtb bLac sens 75.3, CCHF vOTU inh-1 107.5*, GFP chromophore 10.7* and CCHF vOTU inh-2 101.2*.
Screening COC(=O)[C@]12C[C@H](CC(=O)NCCc3ccccc3OC)C(=O)N(CCC3=CCCCC3)C1=C[C@H](C1CCCC1)O[C@@H]2C returned CCHF vOTU inh-1 19.2.
Screening CC(C)[n+]1ccn(C2=C([O-])c3ccccc3C(=O)/C2=N\S(=O)(=O)c2ccccc2)c1 returned Rv3671c inh -43.5, RecA intein inh 31.2*, UGM FP inh -3.8, Mtb bLac sens -0.8, CCHF vOTU inh-1 32.9*, GFP chromophore 21.4* and CCHF vOTU inh-2 31.0*.
`CC(C)(Oc1ccc(Cl)cc1)C(=O)NC1=NN(c2ccccc2)C(=O)C1` gave Rv3671c inh -3.5, RecA intein inh 12.1, UGM FP inh -0.1, Mtb bLac sens 2.9 and CCHF vOTU inh-1 5.2.
`O=C(O)C1Nc2c(O)cc(Cl)c([N+](=O)[O-])c2C2C=CCC12` (stereo unspecified) gave Rv3671c inh 49.2*, RecA intein inh 42.8*, UGM FP inh 1.3, Mtb bLac sens 6.7, CCHF vOTU inh-1 34.8*, GFP chromophore 13.1* and Rv3671c cf 18.1.
`Nc1ccc(Br)c2c1C(=O)c1ccccc1C2=O` gave Rv3671c inh -6.1, RecA intein inh 9.1, UGM FP inh -2.9 and Mtb bLac sens 9.2.
For CC1=NN(c2nc(-c3ccc(Cl)cc3)cs2)C(=O)C1 the results were Rv3671c inh -5.1, RecA intein inh 25.8, UGM FP inh 0.9, Mtb bLac sens -1.8 and CCHF vOTU inh-1 0.8.
For CCOC(=O)c1nc(C)n(-c2ccc(Cl)cc2)n1 the results were Rv3671c inh -2.2, RecA intein inh 49.0*, UGM FP inh 1.6, Mtb bLac sens -0.6, CCHF vOTU inh-1 -2.2 and GFP chromophore >38.
Screening COc1ccc(CN2CCNC(=O)C2CC(=O)N(C)Cc2nccs2)c(OC)c1 (stereo unspecified) returned Rv3671c inh 2.1, RecA intein inh 1.0, UGM FP inh 0.5, Mtb bLac sens 5.7 and CCHF vOTU inh-1 -3.7.
For O=C1C=C(Nc2ccccc2O)c2ccccc2C1=O the results were Rv3671c inh -112.1, RecA intein inh 95.5*, UGM FP inh 3.5, Mtb bLac sens 97.6, CCHF vOTU inh-1 97.1*, GFP chromophore >38 and CCHF vOTU inh-2 73.5*.
O=C(CCN1C(=O)/C(=C/c2cccs2)SC1=S)Nc1ccc(C(=O)O)c(O)c1 was read as Rv3671c inh -14.2, RecA intein inh 44.1*, UGM FP inh 0.1, Mtb bLac sens 56.4, CCHF vOTU inh-1 31.9*, GFP chromophore 30.9* and CCHF vOTU inh-2 2.1.
Screening CCCn1nc([N+](=O)[O-])c(C(C#N)c2nc3ccccc3s2)c(Cl)c1=O (stereo unspecified) returned Rv3671c inh 39.5*, RecA intein inh 81.4*, UGM FP inh 0.5, Mtb bLac sens 59.0, CCHF vOTU inh-1 18.3, GFP chromophore 6.12* and Rv3671c cf 31.4.

Assay outcomes: PubChem, several laboratories
